Compound activity deposited in PubChem BioAssay by National Center for Advancing Translational Sciences (NCATS).
This is a sample that favours compounds with a hit; in the whole collection about 3.1% have one here.
Pol III holo inh: qHTS Assay for Inhibitors of DNA Polymerase III Holoenzyme System; reconstituted DNA polymerase III holoenzyme replication, biochemical; Potency, µM (series often up to 57.1 µM); 71,000 tested, 0.25% active; AID 603, 2007
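Reconstituted *E. coli* holoenzyme (0.35 nM Pol III, 1 nM beta, 154 nM SSB, 2 nM primase) was preincubated with compound for 15 min at RT. Synthesis on 1.4 nM ssM13Gori ran 35 min, then was stopped with PicoGreen/EDTA and read as dsDNA fluorescence.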
BRCT PPI green: qHTS Assay for Inhibitors of BRCT-Phosphoprotein Interaction (Green Fluorophore). Breast cancer type 1 susceptibility protein (Homo sapiens), P38398. BRCA1 BRCT-phosphopeptide binding, green fluorescence polarization. Potency, µM (top dose mostly 76.9 µM), usual class: inhibitors. 75,000 tested, 0.05% active
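Fluorescence polarization: His-tagged BRCT (~35 kDa BRCA1 C-terminus, 250 nM) bound to 100 nM fluorescein-labeled phosphorylated 10-aa BACH1 peptide, pH 7.3 phosphate buffer with DTT and Tween 20. Compounds incubated 12 min at room temperature; inhibition read as lowered polarization.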
BRCT PPI red: qHTS Assay for Inhibitors of BRCT-Phosphoprotein Interaction (Red Fluorophore) | AID 892, 2007 | BRCT-phosphopeptide binding, red fluorescence polarization | 75,000 tested, 0.03% active | Potency, µM (highest dose often 76.9 µM), actives largely listed as inhibitors | Breast cancer type 1 susceptibility protein (Homo sapiens), P38398
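Rhodamine-labelled pBACH1 10-mer (100 nM) bound to BRCT domain (100 nM) at pH 7.3; compounds incubated 12 min room temperature, polarization read. Free peptide defines full inhibition; unlabelled decapeptide titrated as control.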
Tau filament bind: qHTS Assay for Tau Filament Binding; Potency, µM (highest dose often 57.1 µM); 71,000 tested, 2% active; Microtubule-associated protein tau (Homo sapiens), P10636; recombinant tau filaments, thioflavin S fluorescence, 15 h; filaments grown with octadecylsulfate alongside compound;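 further: actives lower thioflavin S fluorescence by blocking filaments or displacing dye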
Target sequence (P10636 whole entry, looked up): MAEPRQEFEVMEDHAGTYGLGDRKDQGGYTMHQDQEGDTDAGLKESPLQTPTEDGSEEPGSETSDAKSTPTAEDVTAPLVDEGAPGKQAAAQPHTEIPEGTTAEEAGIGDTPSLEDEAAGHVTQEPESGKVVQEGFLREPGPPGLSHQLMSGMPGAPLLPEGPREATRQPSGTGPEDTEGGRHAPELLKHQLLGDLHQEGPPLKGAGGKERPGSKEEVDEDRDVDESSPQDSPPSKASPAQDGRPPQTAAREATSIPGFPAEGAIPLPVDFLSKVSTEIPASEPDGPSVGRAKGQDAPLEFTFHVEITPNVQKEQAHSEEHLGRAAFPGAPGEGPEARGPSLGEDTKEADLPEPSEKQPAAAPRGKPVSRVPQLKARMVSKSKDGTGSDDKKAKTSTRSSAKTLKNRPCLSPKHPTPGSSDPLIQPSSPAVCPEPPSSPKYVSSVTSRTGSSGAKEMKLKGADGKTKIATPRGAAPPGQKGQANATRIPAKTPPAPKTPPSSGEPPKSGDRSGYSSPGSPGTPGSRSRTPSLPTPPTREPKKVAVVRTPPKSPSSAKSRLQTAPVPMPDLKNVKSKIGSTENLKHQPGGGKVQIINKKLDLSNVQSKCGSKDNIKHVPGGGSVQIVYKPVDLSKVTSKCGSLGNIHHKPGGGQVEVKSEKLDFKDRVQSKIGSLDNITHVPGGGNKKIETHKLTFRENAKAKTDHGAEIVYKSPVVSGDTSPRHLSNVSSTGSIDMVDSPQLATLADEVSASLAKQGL
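Quantitative HTS: thioflavine S signal from ODS-induced tau filaments, excited at 450 nm, emission 510 nm. Conditions: 1 uM tau, 30 uM ODS, 15 h at 37 C, pH 7.4.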
YjeE inh: qHTS Assay for Inhibitors of YjeE; AID 605, 2007; Potency, µM; purified YjeE enzyme, qHTS inhibition assay; 71,000 tested, 0.05% active
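Fluorescence polarization of a BODIPY Texas Red–ADP probe (2 uM) bound to purified YjeE (10 uM) was read after 15 min room-temperature incubation with compounds. Loss of polarization marks inhibitors; ADP serves as titrated control.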
15-hLO inh: qHTS Assay for Inhibitors of 15-hLO (15-human lipoxygenase); Polyunsaturated fatty acid lipoxygenase ALOX15 (Homo sapiens), P16050; purified 15hLO-1, xylenol orange hydroperoxide absorbance; Potency, µM (highest dose often 57.1 µM), most hits filed as inhibitors; 74,000 tested, 1.4% active; further: nearly all actives have a fitted effect of over 55% in size
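Hydroperoxide formed from arachidonic acid (50 uM) by purified human 15hLO-1 (40 nM) oxidizes ferrous iron, and the ferric-xylenol orange complex is read at 573 versus 405 nm. Compounds were preincubated 15 min; reaction ran 6 min at room temperature.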
Tau ThS bind: Tau ThS binding assay | shares compounds with Tau filament bind | recombinant tau filaments, Thioflavin S fluorescence displacement | Potency, µM | 60 tested, 40% active | AID 911, 2007; calls by dose curve
aSyn ThS bind: Alpha-synuclein ThS binding assay | recombinant alpha-synuclein fibrils, ThS fluorescence displacement | shares compounds with Tau filament bind | 60 tested, 40% active | Potency, µM; calls by dose curve
Abeta ThS displ: Beta amyloid ThS binding assay; shares compounds with Tau filament bind; Abeta1-42 fibrillization, thioflavin S fluorescence, overnight 37 C; Potency, µM; 60 tested, 50% active; calls by dose curve
Hits are given with their value; n = inactive; u = inconclusive; x = not tested or not shown; ! = not active in a repeat; [ ] = remark or other dose. Unless noted, the call rests on the fitted dose curve; in most records, active means well fitted curve in the direction sought with a large enough effect; inconclusive means small, poorly fitted or top-dose-only effect, or another doubt; inactive means no such curve, though single readings can be large; an effect the other way counts as inactive or inconclusive.

SMILES | Pol III holo inh | BRCT PPI green | BRCT PPI red | Tau filament bind | YjeE inh | 15-hLO inh | others
C=C1CC[C@@H](O)C/C1=C/C=C1\CCC[C@]2(C)[C@@H]1CC[C@H]2[C@@H](C)CCCC(C)C | n | x | x | u | n | x
N#Cc1c(N)nc2c(c1-c1ccc3c(c1)OCO3)CCCCCC2 | n | n | n | n | n | n
Cc1nc(NCc2ccccc2)c2nc(-c3ccccc3)n(CCN3CCCC3)c2n1 | n | n | n | n | n | n
C=CCn1c(SCC(=O)NC2CCCC2)nc2scc(-c3ccco3)c2c1=O | n | n | n | n | n | u
Cn1nnnc1SCc1ccc(C(=O)Nc2nccs2)cc1 | n | n | n | 2.5µM | n | u
O=C1C(C=NCc2ccco2)=C(O)c2ccccc21 | n | n | n | 25µM | n | n
O=C(CN1CC(c2ccccc2)CC1=O)Nc1ccc2c(c1)OCO2 (stereo not drawn) | n | n | n | 25µM | n | n
N#C/C(=C\c1ccc(O)c(O)c1)S(=O)(=O)c1ccccc1 | n | n | n | n | n | 4µM
O=C1CCCC(O)=C1C(C#Cc1ccccc1)C1=C(O)CCCC1=O | n | n | n | n | n | 7.9µM
CCOC(=O)Nc1ccc2c(c1)N(C(=O)OC)c1ccccc1CC2 | n | n | n | n | n | n
COc1cccc(Cn2c(=O)c(-c3ccc(Cl)cc3)nc3cnc(N4CCN(C)CC4)nc32)c1 | n | n | n | u | n | n
NC(=S)N/N=C\c1c[nH]c2ccccc12 | n[11.4 µM] | n[15.4 µM] | n[15.4 µM] | n[11.4 µM] | n | n[11.4 µM]
Clc1ccc2c(c1)N=C(N1CCNCC1)c1ccccc1N2 | n | n | n | 40µM | n | n
COc1cccc(Nc2ncc3ncc(=O)n(CCC#N)c3n2)c1 | n | n | n | n | n | n
CN1CCc2c(cc(O)c(O)c2Cl)[C@H](c2cccc(Cl)c2)C1 | n | n | n | n | n | 16µM
C=CCn1c(SCC(=O)NCCCC)nc2scc(-c3ccco3)c2c1=O | n | n | n | n | n | 5µM
Cc1onc(-c2ccccc2Cl)c1C(=O)Nc1ccc2c(c1)OCO2 | x | n | n | x | x | n
O=C(c1cccc(F)c1)N1CCC2(CC1)CCN(c1cccc(-c3ccccc3)c1)CC2 | n | n | n | 25µM | n | n
CCCc1nc2oc3cc(OC)ccc3c(=O)c2c(=O)n1Cc1ccco1 | n | n | n | n | n | n
COc1cc(C2Nc3cccc4cccc(c34)N2)cc(OC)c1O | n | n | n | 4µM | n | n
C=CC[C@@H]1C=C[C@@H](O/N=C\c2ccc(C(=O)N3[C@H](c4ccc(C)cc4)[C@@H](C)CC[C@H]3C(=O)OC)cc2)[C@@H](CO)O1 | x | n[15.4 µM] | n[15.4 µM] | x | x | n[11.4 µM]
Cc1ccc(C(=O)c2cn[nH]c2-c2cc(Cl)ccc2O)cc1 | n | n | n | n | n | 20µM
O=C1c2cccnc2-c2ncccc21 | n | n | n | n | n | n
CN1CCN(c2nc(N3CCN(CCO)CC3)nc3ccccc23)CC1 | n | n | n | n | n | n
CC(=O)n1c2ccccc2c2c1c1ccccc1n2C | n | n | n | n | n | n
SMILES | Pol III holo inh | BRCT PPI green | BRCT PPI red | Tau filament bind | YjeE inh | 15-hLO inh | others
Nc1ccc(-c2n[nH]c(=O)c3ccccc23)cc1N | n | n | n | 16µM | n | u
Nc1ccc(Nc2ccccc2N)cc1 | n | n | n | n | n | u | Tau ThS bind=2.8µM;aSyn ThS bind=2.3µM;Abeta ThS displ=2µM
CCn1c2ccccc2c2nc3ccccc3nc21 | n | n | n | n | n | n
C[C@@](N)(Cc1ccc(O)c(O)c1)C(=O)O | 13µM! | n[3.08 µM] | n | n | n | u
Cc1ccccc1-c1ccc(Nc2ccc(N3CCOCC3)cc2)nn1 | n | n | n | 16µM | n | n
Nc1ccc(N)c(Cl)c1 | n | n | n | 32µM | u | u
N#CC1=C(N)N=C(SCc2ccccc2)C(C(N)=O)C12CCCCC2 (stereo not drawn) | n | n | n | 6.3µM | n | n
Cc1cc(-c2nnc(-c3cc4ccccc4oc3=O)o2)c(C)n1-c1ccccc1 | n | n | n | 3.2µM | n | n
CN(C)c1ccc(NC(=S)c2ccccn2)cc1 | n | n | n | 5µM | n | n | Tau ThS bind=7.1µM;aSyn ThS bind=8.9µM;Abeta ThS displ=6.2µM
Cc1cc(C(=O)Nc2ccc(N3CCOCC3)cc2)c2ccccc2n1 | n | n | n | 7.9µM | n | n | Tau ThS bind=n;aSyn ThS bind=n;Abeta ThS displ=n
CSc1nc(N)c2ncn([C@H]3O[C@H](COP(=O)(O)OP(=O)(O)O)[C@@H](O)[C@@H]3O)c2n1 | n | n | n | u | 50µM | n
O=C1O/C(=C\Br)CC[C@@H]1c1cccc2ccccc12 | n | n | n | n | n | u
CC(=O)C1=C(C)Nc2cc(C(F)(F)F)ccc2S1 | n | n | n | 32µM | n | 13µM
COCCNc1nc(C)nc2c1nc(-c1ccccc1)n2CCN1CCCCC1 | n | n | n | n | n | u
C=C(C)C(=O)OCCCCCCCCCC | n | n | n | n | n | n
CN(C)C(=O)c1ccc(-c2ccc3ncnc(N(C)C)c3c2)cc1 | n | n | n | n | n | n
COc1[nH]c(/N=C/c2ccccc2)c(C#N)c1C#N | n | 25µM | 32µM | n | n | n
